# Bioassay records as filed in PubChem.
# Cycloheximide cs: affects cycloheximide protein synthesis inhibition readout, counter-screen; cell reporter, cycloheximide protein synthesis inhibition counterscreen; max response, %; actives 12% (n = 300,000); AID 2314; in the data active = max response mostly above about 13%, no sharp cut-off; inactive = mostly below about 14%; note: read at 38.3 µM for the half of the compounds with a filed dose; 0% is about no effect
# Pf growth 48h: inhibits P. falciparum growth in the first generation, 48 h. Potency, µM (doses to about 28.7 µM), for the others: top-dose activity change, negative = inhibition, actives largely listed as inhibitors. P. falciparum luciferase growth in erythrocytes, 48 h. AID 504832. actives 5.9% (n = 310,000); note: potency is the fitted concentration of half-maximal effect; % is set by controls: 0 for no effect and ±100 for the full control effect
#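 A one-generation exposure of luciferase-tagged malaria parasites in RPMI 1640/Albumax erythrocyte culture, 37 C and 5% CO2. Inhibition is inferred from decreased luminescence after adding detection reagent.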
# LASV entry inh: Lassa virus entry inhibition | Lassa virus pseudotype entry inhibition, cell reporter | Potency, µM (top dose mostly 37.9 µM), for the others: top-dose activity change, negative = inhibition, usual class: inhibitors | actives 1.2% (n = 300,000) | AID 540256; calls by dose curve; tested in HEK293 cells; note: potency is the fitted concentration of half-maximal effect; % is set by controls: 0 for no effect and ±100 for the full control effect; nearly all actives have a fitted effect of over 50% in size
# Shiga inhibitor: inhibitors of Shiga toxin in Vero cells | Vero cells, Shiga toxin protein synthesis inhibition reporter | inhibition, % at 38.7 µM | actives 9.2% (n = 290,000) | AID 2315; in the data active = inhibition mostly above about 28%, no sharp cut-off; inactive = mostly below about 43%; note: 0% is about no effect
# Marburg entry inh: inhibitors of Marburg virus binding or cell entry | actives 1.8% (n = 300,000) | Marburg virus pseudotyped entry inhibition, cell reporter | Potency, µM (series often up to 37.8 µM), inactives show top-dose activity change, negative = inhibition, usual class: inhibitors | AID 540276; calls by dose curve; tested in HEK293 cells; note: potency is the fitted concentration of half-maximal effect; % is set by controls: 0 for no effect and ±100 for the full control effect
# Pf growth 96h: P. falciparum growth inhibition at 96 hours; Potency, µM (top dose mostly 28.7 µM), for the others: at the top dose activity change, negative = inhibition, actives largely listed as inhibitors; actives 6.9% (n = 320,000); P. falciparum luciferase reporter growth, 96 h; AID 504834; note: potency is the fitted concentration of half-maximal effect; % is set by controls: 0 for no effect and ±100 for the full control effect
#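 Two parasite generations (96 h, 37 C, 5% CO2) of compound exposure in infected erythrocytes (0.05% parasitemia, 2% hematocrit). Luciferase-reporter P. falciparum; decreased luminescence indicates inhibited growth, aimed at apicoplast-acting delayed death.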
# Starred values were filed as active, the others as inactive; ? = inconclusive; nt = no result shown; [ ] = remark or other dose. Sampled rows, rich in hits. Any-hit rate of the full collection: about 19%. Unless noted, calls come from the whole dose curve; as a rule, active = well fitted inhibition curve with a large enough effect; inconclusive = small, poorly fitted or top-dose-only effect, or another doubt; inactive = no such curve, though single readings can be large or run the other way.
SMILES,Cycloheximide cs,Pf growth 48h,LASV entry inh,Shiga inhibitor,Marburg entry inh,Pf growth 96h
Cc1ccc(NC(=O)c2ccc(S(=O)(=O)NCC3CCCO3)cc2)cc1 (centres undefined),9.4,-18.2%,29.3%,31.3*,15.3%,-23.5%
O=C(CC1C(=O)NCCN1CC1CCCCC1)NCc1ccc(F)cc1F (centres undefined),20.0*,65.6%,0.6%,41.1*,4.1%[46.1 µM],?
Nc1nc(N)nc(-c2ccccc2-c2nc(N)nc(N)n2)n1,-0.4,11.0%,nt,-2.1,nt,-0.3%
N#Cc1ccccc1Cn1cc(C(=O)c2cccs2)c2ccccc21,-0.6,14.7µM*,-5.0%,13.9,2.2%[46.1 µM],0.5%
O=C(CC1SC(=NCCc2ccccc2)N(/N=C/c2cccs2)C1=O)Nc1ccc(Cl)cc1 (centres undefined),12.9*,?,?,20.8,-27.1%,?
Cc1nn(C(=O)CCC(=O)NCc2cccc(F)c2)c2ccccc12,-1.8,15.4%,nt,0.2,nt,?
COc1cccc(CC(=O)Nc2ccc(N3CCOCC3)c(S(=O)(=O)Nc3ccccc3OC)c2)c1,nt,nt,7.1%,nt,?,nt
COc1ccc(CCNC(=O)CCN2N=C(c3ccccc3)CCC2=O)cc1OC,nt,nt,2.1%[46.1 µM],nt,nt,nt
COc1ccc(N2CCN(C(=O)CSc3nc4nc(C)cc(C)n4n3)CC2)cc1,nt,?,5.7%,nt,20.7%,13.1µM*
Cc1ccc(C2=NC3(CCCCCC3)NC2=S)cc1,2.5,9.8%,10.8%,11.0,0.6%,?
COc1ccc(NS(=O)(=O)c2cc(NC(=O)CCNC(C)=O)ccc2N2CCOCC2)cc1,nt,6.6%,-1.4%,nt,-21.8%[46.1 µM],1.5%
O=C(CN1C(=O)NC(c2ccccc2)(c2ccccc2)C1=O)NCc1ccccc1,nt,-13.7%,nt,nt,nt,?
COC(=O)c1cccnc1-n1c(=O)c2cccnc2n(Cc2ccc([N+](=O)[O-])cc2)c1=O,-2.0,10.4µM*,nt,-11.4,nt,?
O=C(Nc1ccc(-c2csc(-c3ccccc3)n2)cc1)c1ccccc1,-1.5,?,?,-10.3,?,?
Cc1cc(C=C2C(=O)NC(=S)NC2=O)c(C)n1C1CCCC1,43.4*,10.1%,6.6%[46.1 µM],70.7*,?,-8.2%
COc1ccccc1-c1ccc(NC2CCCC2)nn1,24.2*,88.7%,13.4%,55.4*,-2.0%,?
COCc1cc(C)n(CC(=O)N2CCCC2)c(=O)c1C#N,-1.4,21.5%,17.0%,10.4,6.2%,?
Nc1nc(SCc2ccc(Cl)c(Cl)c2)n[nH]1,8.2,-12.5%,1.6%,54.3,-13.8%[46.1 µM],?
COC(=O)C1=C(C)N(Cc2ccco2)C(=O)/C1=C\c1ccc([N+](=O)[O-])cc1,3.3,?,?,-11.5,?,-33.9%
O=C(Nc1nc(-c2ccccn2)cs1)c1ccc(S(=O)(=O)N2CCCCC2)cc1,-2.4,3.29µM*,nt,-1.7,nt,2.33µM*
Cc1cccn2c(CN3CCNC(=O)CC3)c(C(=O)N(C)CCc3ccccc3)nc12,-2.9,9.9%,0.4%,-6.8,?,1.85µM*
COc1cc2ccccc2cc1C(=O)Nc1cccnc1,32.6*,111.7%,-3.5%,75.5*,?,nt
COc1ccc(NC(=S)N2CCC(NC(=O)C3CCCCC3)CC2)cc1,-2.3,-0.8%,-14.5%[46.1 µM],-21.3,3.1%[46.1 µM],-2.7%
Cc1ccc(-c2cc(C(=O)Nc3cc(C)on3)c3ccccc3n2)cc1,3.1,?,16.8%,15.6,0.5%,104.2%
O=S(=O)(NCC(c1ccc2c(c1)OCO2)N1CCOCC1)c1ccc(Cl)cc1 (centres undefined),nt,-17.7%,13.2%,nt,?,3.3%
SMILES,Cycloheximide cs,Pf growth 48h,LASV entry inh,Shiga inhibitor,Marburg entry inh,Pf growth 96h
CCOc1ccccc1C(=O)Nc1nccs1,-2.2,10.0%,21.3%,31.2,?,6.57µM*
O=C(O)c1ccc(S(=O)(=O)c2ccc3c(c2)C(=O)N(NC(=O)c2ccncc2)C3=O)cc1,8.3,11.4%,1.6%,6.7,4.2%[46.1 µM],13.9%
Oc1cc(NCc2ccc(Cl)cc2)cc2cccnc12,nt,3.29µM*,nt,nt,nt,?
CN(C)c1nc2c(N)ncnc2n1C1OC(CO)C(O)C1O (centres undefined),nt,nt,0.2%,nt,16.9%,nt
Cc1ccc(S(=O)(=O)N2CCN(C(=O)c3c(-c4ccccc4)noc3C)CC2)c(C)c1,1.1,-2.9%,-30.4%[46.1 µM],-3.1,?,?
Cn1c(-c2ccccc2)c(C(=O)CCl)c2ccccc21,11.6,?,-27.0%,-10.0,?,-26.6%
CCCN(C(=O)CSc1nc2cc(S(=O)(=O)N(CC)CC)ccc2o1)C1CCS(=O)(=O)C1 (centres undefined),nt,?,-21.0%,nt,-2.7%[46.1 µM],5.22µM*
Cn1cnnc1SC(C(=O)Nc1cccc(C(F)(F)F)c1)c1ccccc1 (centres undefined),-2.5,nt,19.2%,-19.2,?,?
COc1cc(O)cc2cc3c(c(O)c12)C(=O)CC(C)(O)O3 (centres undefined),35.0*,?,nt,37.4*,nt,40.9%
CCN(CC)S(=O)(=O)c1cccc(NC(=O)CCSc2ccc(Cl)cc2)c1,4.6,-2.8%,12.6µM*,9.3,?,-30.4%
COc1ccc(CCC(=O)Nc2nnc(C(F)(F)F)s2)cc1,-2.1,?,nt,-32.5,nt,14.7µM*
CC(C)(C)OC(=O)NCCCCc1cn(CC(=O)N2CCN(C(=O)OC(C)(C)C)CC2)nn1,9.8,1.5%,nt,8.5,nt,8.8%
COC(=O)c1cn(-c2ccccc2)c(=O)c2ccccc12,20.0,-21.8%,4.6%[46.1 µM],-5.2,-11.6%[46.1 µM],9.9%
Cc1ccccc1CN1c2ccccc2-c2nc(SCC(N)=O)ncc2S1(=O)=O,nt,nt,-1.7%[46.1 µM],nt,nt,nt
CN(C(=O)c1ccccc1)c1ccc(OCC(=O)NC2CCS(=O)(=O)C2)cc1 (centres undefined),8.5,23.8%,6.0%,3.6,-4.0%,10.9%
COc1cc(NC(=O)c2cc3ccccc3cc2O)c(OC)cc1Cl,18.8*,2.08µM*,nt,62.7*,nt,1.31µM*
CC1=CC(C)(C)N2C(=O)C(=Nc3ccc(O)cc3)c3cccc1c32,-1.3,?,nt,46.1*,nt,?
